{"source": "PubChem BioAssay AID2568", "about": "(National Center for Advancing Translational Sciences (NCATS), 2010)", "note": "“And” between values parts separate entries of the source, which are not always exact repeats. Equal entries are not always repeated. Inconclusive results are not listed. The source made the active and inactive calls. Calls follow the shape of the full dose curve."}
{"molecular_target": "Neuropeptide S receptor (Homo sapiens) (UniProt Q6W5P4)", "sequence (Q6W5P4 whole entry, looked up)": "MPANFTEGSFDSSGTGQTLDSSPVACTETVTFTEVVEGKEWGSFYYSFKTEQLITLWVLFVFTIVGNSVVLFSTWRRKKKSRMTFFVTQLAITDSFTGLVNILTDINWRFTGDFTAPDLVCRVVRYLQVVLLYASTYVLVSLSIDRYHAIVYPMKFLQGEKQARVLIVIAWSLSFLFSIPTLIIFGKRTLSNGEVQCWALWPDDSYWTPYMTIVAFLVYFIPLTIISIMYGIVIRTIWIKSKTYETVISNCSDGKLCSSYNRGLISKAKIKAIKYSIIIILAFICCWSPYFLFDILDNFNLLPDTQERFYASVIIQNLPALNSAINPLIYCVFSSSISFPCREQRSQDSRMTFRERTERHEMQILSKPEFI", "experiment": "Confirmation Concentration-Response Assay for Antagonists of the Neuropeptide S Receptor: cAMP Signal Transduction, SAR for Probe", "conditions": "CHO-NPSR cells, cAMP TR-FRET, antagonist mode; series mostly up to 47.8 µM; activity change, negative = inhibition: at the top concentration", "excerpt": "NIH Chemical Genomics Center [NCGC] NIH Molecular Libraries Probe Production centers Network [MLPCN] MLPCN Grant: X01-DA026210-01 Assay Submitter (PI): Heilig, Markus Alexander NCGC Assay Overview: Neuropeptide S receptor (NPSR), previously known as GPR154, is a recently de-orphanized G protein coupled receptor. Its endogenous ligand is the 20 amino acids peptide Neuropeptide S (NPS). […] NPS and its receptor are found in various tissues. Specifically they are highly expressed in brain areas that have been implicated in modulation of arousal, stress and anxiety. Central administration of NPS in mice produces an unusual profile of activity by inducing wakefulness and arousal, while at the same time suppressing anxiety. Therefore, NPSR may represent a novel drug target for the treatment of sleep and anxiety disorders. To identify NPSR antagonists, we developed a cell-based cAMP assay. NPS can stimulate the production of cAMP in Chinese hamster ovary cells stably expressing NPS receptor. This change in intracellular cAMP level can be detected by a homogeneous LANCE cAMP assay based on the TR-FRET (time resolved fluorescence resonance energy transfer) between a europium-labeled cAMP tracer complex and a cAMP-specific antibody labeled with Alexa Fluor 647. The europium-labeled cAMP tracer complex is formed by the tight interaction between Biotin-cAMP (b-cAMP) and streptavidin labeled with Europium-W8044 chelate (Eu-SA). Light pulse at 320 nm excites the europium of the cAMP tracer and the energy emitted is transferred to the Alexa molecule bound to the cAMP antibody, generating a TR-FRET signal at 665 nm. Residual energy from the europium will produce a light at 620 nm. The native unlabeled cAMP from cell lysates competes with the europium-cAMP tracer for antibody binding and reversely reduces the emission signal of Alexa by interrupting FRET between the two labeled molecules. Both emission signals from the FRET donor (620 nm) and the acceptor (665 nm) can be detected by a plate reader in the TRF mode. Expression of result in fluorescence ratio (665 nm/620 nm) helps to normalize differences due to cell density and reagent dispensing. This assay was successfully optimized to a 1536-well plate format. Select compounds from the primary screen (AID 1461) were chosen for confirmation based on potency, efficacy, SAR, and activity across other assays in PubChem and at NCGC. Other compounds are analogs of active compounds from the primary screen.\nNCGC Assay Protocol Summary: A Chinese hamster ovary (CHO) cell line stably expressing the NPS receptor (CHO-NPSR) was obtained from Dr. Heilig lab at NIAAA and maintained in F-12 Kaighn's media (Invitrogen, Carlsbad, CA, 21127) supplemented with 10 % FBS, 100 units/ml penicillin, 100 ug/ml streptomycin and 250 ug/ml geneticin at 37C, 5% CO2 in a humidified atmosphere. Before the assay, aliquots of cells were frozen and stored at -135C. The assay was performed in 1536-well format. Data are reported for both the ratio of the two emission wavelengths, and also for the component 'donor' channel, Em2=620. […] IC50 values were determined from concentration-response data modeled with the standard Hill equation. NPS 1536-well assay protocol: (1) Fresh or frozen CHO-NPSR cells were suspended in F-12 Kaighn's media supplemented with 10 % FBS, 100 units/ml penicillin and 100 ug/ml streptomycin. Cells were plated at 4 ul/well (1200 cells) to white, tissue culture treated 1536-well plates, and then cultured at 37C, 5 % CO2 for 16 to 30 hours. (2) Add 23 nl/well of compound in DMSO solution. The final titration for each compound was between 0.6 nM and 46 uM. (3) Add 1 ul of stimulation reagent (1X HBSS buffer, 5 mM HEPES, 0.1% BSA, 500 uM RO-201724 (Sigma-Aldrich, B8279), 1.5% Alexa 647-labeled anti-cAMP antibody (from Perkin Elmer), 100 nM NPS) (4) Incubation at 37C, 5 % CO2 for 60 min. (5) Add 1 ul/well detection reagent. […]"}
{"smiles": "Cc1c(P(=S)(c2ccccc2)c2ccccc2)c2ccccc2n1C", "Potency": "31.5 µM (active)"}
{"smiles": "Cc1[nH]c2ccccc2c1P(=S)(c1ccccc1)c1ccccc1", "Potency": "39.7 µM (active)"}
{"smiles": "Cc1c(P(=S)(c2ccccc2)c2ccccc2)[n+]2ccccc2n1C", "Potency": "2.23 µM (active) and 4.87 µM (active)"}
{"smiles": "S=P(c1ccccc1)(c1ccccc1)c1c(-c2ccccc2)[nH]c2ccccc12", "Potency": "31.5 µM (active)"}
{"smiles": "Cc1c(P(=S)(c2ccccc2)c2ccccc2)[n+]2ccccc2n1Cc1ccccc1", "Potency": "1.99 µM (active)"}
{"smiles": "Cc1c(P(=S)(c2ccccc2)c2ccccc2)[n+]2ccccc2n1C/C=C/c1ccccc1", "Potency": "0.387 µM (active)"}
{"smiles": "Cc1nc2ccccn2c1P(=S)(c1ccccc1)c1ccccc1", "Potency": "25 µM (active)"}
{"smiles": "Cc1c(P(=S)(c2ccccc2)c2ccccc2)[n+]2ccccc2n1CCc1ccccc1", "Potency": "2.5 µM (active)"}
{"smiles": "Cc1c(P(=S)(c2ccccc2)c2ccccc2)[n+]2ccccc2n1CCCc1ccccc1", "Potency": "0.772 µM (active)"}
{"smiles": "Cn1c(-c2ccccc2)c(P(=S)(c2ccccc2)c2ccccc2)c2ccccc21", "activity change, negative = inhibition": "-21% (inactive)"}
{"smiles": "S=P(c1ccccc1)(c1ccccc1)c1c[n+](Cc2ccccc2)c2ccccn12", "Potency": "9.96 µM (active)"}
